Assay results as given in PubChem BioAssay.
For part of these data: Potency and affinity values are given separately. Active and inactive are the calls of the source.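 How the source made its calls, unless noted: active means primary screen activator hit with a dose response curve and TRPC4 channel activation at any tested dose; inactive means no activation, no dose response, or not a primary hit.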

Key:
[1] = test system: TRPC4 beta (transient receptor potential cation channel C4), mouse; assay: TRPC4 cation channel opening, retest – cell-based, Fluo4 calcium, HEK293 TRPC4beta/mu-opioid, duplicates, 10 µM, confirmation (AID 2426;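 active means fluorescence ratio normalized to control raised more than 50% in primary screen plus both repeat runs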); settings: Fluo4 calcium fluorescence, at 10 µM; active compounds read high
[2] = test system: transient receptor potential cation channel C4 beta (TRPC4), mouse; assay: TRPC4 cation channel opening, second retest – cell-based, second round, Fluo4, HEK293 TRPC4beta/mu-opioid, 1 µM, confirmation (AID 2461;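 active means primary screen active and over 50% activation in each of two duplicate runs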); settings: Fluo4 calcium fluorescence, at 1 µM; active compounds read high
[3] = test system: TRPC4 (transient receptor potential cation channel C4 beta), mouse; assay: potentiation of DAMGO EC20 TRPC4 response – cell-based, second round, Fluo-4, HEK293 TRPC4beta/mu-opioid, 1 µM, confirmation (AID 2554;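 active means primary screen hit whose fluorescence ratio, in both repeats, exceeds the weak agonist control mean by 3 SD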); settings: DAMGO EC20, Fluo-4 calcium flux, at 1 µM; active compounds read high
[4] = test system: TRPC4 beta (transient receptor potential cation channel C4), mouse; assay: potentiation of DAMGO EC20 TRPC4 response – cell-based, Fluo-4, HEK293 TRPC4beta/mu-opioid, confirmation (AID 2555;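 active means primary screen hit whose calcium fluorescence ratio, in both repeats, exceeds the weak agonist control mean by 3 SD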); settings: DAMGO EC20, Fluo-4 calcium flux, at 10 µM; active compounds read high
[5] = molecular target: Short transient receptor potential channel 4 (Mus musculus) (UniProt Q9QUQ5); assay: blockers of DAMGO-evoked TRPC4 calcium flux – cell-based, Fluo4, HEK293 TRPC4beta/mu-opioid, confirmation (AID 2636;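 active means calcium signal cut by more than 3 SD below the full-agonist control yet still positive, in both repeats and the earlier primary screen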); settings: at 10 µM; active compounds read high
[6] = molecular target: Short transient receptor potential channel 4 (Mus musculus) (UniProt Q9QUQ5); assay: blockers of DAMGO-evoked TRPC4 calcium flux – cell-based, second round, Fluo4, HEK293 TRPC4beta/mu-opioid, 1 µM, confirmation (AID 2637;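 active means calcium signal ratio cut to more than 3 SD under the fully stimulated control mean yet still positive, in both repeats and the primary screen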;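 on inhibition: percent of integrated ratio relative to wells lacking test compound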); settings: at 1 µM; active compounds read high
[7] = molecular target: Short transient receptor potential channel 4 (Mus musculus) (UniProt Q9QUQ5); assay: calcium entry via TRPC4 opening agents – cell-based, HEK293 TRPC4/mu-opioid, Fluo-4 calcium, dose response (AID 434937)
[8] = molecular target: Short transient receptor potential channel 4 (Mus musculus) (UniProt Q9QUQ5); assay: potentiation of DAMGO-evoked TRPC4 calcium signal – cell-based, HEK293 TRPC4/mu-opioid, Fluo-4 calcium, EC20 DAMGO, dose response (AID 434941;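 active means earlier screen potentiator hit that boosts the TRPC4 ion channel at some dose, with a dose response; inactive means no potentiation, no dose response, or not a prior hit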;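 further: calcium entry triggered by an EC20 dose of DAMGO at the co-expressed mu-opioid receptor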)
[9] = molecular target: Short transient receptor potential channel 4 (Mus musculus) (UniProt Q9QUQ5); assay: block of DAMGO-driven TRPC4 calcium entry – cell-based, HEK293 TRPC4/mu-opioid, Fluo-4 calcium, dose response (AID 434942;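 active means primary screen inhibitor hit that blocks the TRPC4 channel at some tested dose, yielding a dose curve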)
[10] = molecular target: Short transient receptor potential channel 6 (Mus musculus) (UniProt Q61143); assay: TRPC6 blockade by TRPC4 inhibitor hits – cell-based, HEK293, membrane potential dye, duplicate, selectivity assay for TRPC4 inhibitor project, confirmation (AID 434948;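 active means active in primary screen and both duplicates, each dropping signal beyond three positive-control SD with fluorescence still positive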); settings: HEK293 TRPC6, membrane potential dye fluorescence, at 10 µM, stimulated with maximal-effect acetylcholine; active compounds read high
[11] = molecular target: Short transient receptor potential channel 6 (Mus musculus) (UniProt Q61143); assay: TRPC6 opening by TRPC4 activator hits – cell-based, HEK293, membrane potential dye, duplicate, selectivity assay for TRPC4 activator project, confirmation (AID 434950;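 active means membrane potential signal rise above negative control mean plus 3 SD in both duplicates, also active in the earlier TRPC4 screen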); settings: HEK293 TRPC6, membrane potential fluorescence, at 10 µM; activation: active compounds read high; outcome: activation
[12] = molecular target: Short transient receptor potential channel 6 (Mus musculus) (UniProt Q61143); assay: positive modulators of mouse TRPC6 channel – HEK293 cells, membrane potential dye, duplicate, selectivity assay for TRPC4 potentiator project, confirmation (AID 434952;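 active means compound raising the membrane signal above positive-control mean plus 3 SD in both repeats, and a primary screen hit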); settings: HEK293 TRPC6, membrane potential dye fluorescence, at 10 µM, maximal acetylcholine added after compound; active compounds read high
[13] = molecular target: Short transient receptor potential channel 4 (Mus musculus) (UniProt Q9QUQ5); assay: calcium flux activators in TRPC4/5HT1a cells, counter-screen for TRPC4 activator project, cell-based, second counter screen, HEK293 TRPC4/5HT1a, Fluo-4 (AID 434977;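 active means calcium signal rise above buffer-control mean plus 5 SD in both duplicates, and also a hit in the primary screen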); settings: Fluo-4 calcium flux, at 10 µM; active compounds read high
[14] = serotonin-gated TRPC4 signal block – cell-based, second counter screen, HEK293 TRPC4/5HT1a, Fluo-4, counter-screen for TRPC4 inhibitor project, confirmation (AID 434978;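 active means primary screen active whose calcium signal fell more than 3 SD beyond the full-serotonin control mean in both duplicate plates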;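 on outcome: serotonin given first at submaximal then at maximal dose after compound preincubation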); settings: Fluo-4 calcium flux, at 10 µM, serotonin added to trigger calcium flux; active compounds read high
[15] = test system: TRPC4 (mouse), co-expressed with 5HT1a in HEK293; assay: enhancement of serotonin-evoked TRPC4 response – cell-based, second counter screen, HEK293 TRPC4/5HT1a, Fluo-4, counter-screen for TRPC4 potentiator project, confirmation (AID 434979;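 active means signal rise over 3 SD above mean of control wells given weak agonist, in both repeats and first screen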); settings: Fluo-4 calcium flux, at 10 µM, serotonin added at its EC20 dose; active compounds read high
[16] = nonspecific calcium rise without TRPC4 – cell-based, HEK293 mu-opioid receptor line, counter-screen for TRPC4 activator project, confirmation (AID 449723;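 active means hit in primary screen, with calcium signal over 5 SD above buffer well mean in both duplicates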;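 further: counter screen cells carry the mu-opioid receptor alone and lack TRPC4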); settings: HEK293 mu-opioid cells, Fluo-4 calcium fluorescence, at 10 µM; active compounds read high
[17] = nonspecific potentiation of DAMGO calcium response – cell-based, HEK293 mu-opioid receptor line, counter-screen for TRPC4 allosteric potentiator project, confirmation (AID 449724;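 active means calcium signal rise more than 3 SD above the low-dose agonist control mean, in both duplicate plates and the primary screen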); settings: HEK293 mu-opioid receptor cells, Fluo-4 calcium flux, at 10 µM, compound added before EC20 DAMGO stimulus; active compounds read high

Short transient receptor potential channel 6 (Mus musculus), sequence (Q61143 whole entry, looked up): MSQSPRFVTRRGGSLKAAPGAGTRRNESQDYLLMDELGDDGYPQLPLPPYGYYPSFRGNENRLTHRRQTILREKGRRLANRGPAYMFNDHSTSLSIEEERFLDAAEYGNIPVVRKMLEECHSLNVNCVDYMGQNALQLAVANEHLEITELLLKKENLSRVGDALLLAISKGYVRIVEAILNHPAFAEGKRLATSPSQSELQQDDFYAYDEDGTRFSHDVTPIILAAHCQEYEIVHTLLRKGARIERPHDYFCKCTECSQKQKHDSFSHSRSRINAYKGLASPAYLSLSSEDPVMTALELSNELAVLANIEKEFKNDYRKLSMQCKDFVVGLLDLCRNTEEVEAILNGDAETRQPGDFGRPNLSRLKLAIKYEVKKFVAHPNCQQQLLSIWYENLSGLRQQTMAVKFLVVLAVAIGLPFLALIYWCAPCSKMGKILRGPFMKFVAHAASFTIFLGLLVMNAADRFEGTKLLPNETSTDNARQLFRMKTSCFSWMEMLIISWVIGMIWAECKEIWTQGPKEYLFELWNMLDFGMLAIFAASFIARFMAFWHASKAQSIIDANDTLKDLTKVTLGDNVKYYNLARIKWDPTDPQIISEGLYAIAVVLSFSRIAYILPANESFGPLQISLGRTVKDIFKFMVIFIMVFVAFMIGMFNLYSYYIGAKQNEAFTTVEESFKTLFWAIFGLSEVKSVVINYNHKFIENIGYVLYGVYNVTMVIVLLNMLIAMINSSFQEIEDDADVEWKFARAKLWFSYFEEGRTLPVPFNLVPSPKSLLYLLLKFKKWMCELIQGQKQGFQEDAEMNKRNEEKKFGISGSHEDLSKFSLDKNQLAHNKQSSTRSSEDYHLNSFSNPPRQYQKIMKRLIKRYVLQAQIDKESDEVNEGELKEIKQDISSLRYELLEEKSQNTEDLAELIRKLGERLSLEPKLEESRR
Short transient receptor potential channel 4 (Mus musculus), sequence (Q9QUQ5 whole entry, looked up): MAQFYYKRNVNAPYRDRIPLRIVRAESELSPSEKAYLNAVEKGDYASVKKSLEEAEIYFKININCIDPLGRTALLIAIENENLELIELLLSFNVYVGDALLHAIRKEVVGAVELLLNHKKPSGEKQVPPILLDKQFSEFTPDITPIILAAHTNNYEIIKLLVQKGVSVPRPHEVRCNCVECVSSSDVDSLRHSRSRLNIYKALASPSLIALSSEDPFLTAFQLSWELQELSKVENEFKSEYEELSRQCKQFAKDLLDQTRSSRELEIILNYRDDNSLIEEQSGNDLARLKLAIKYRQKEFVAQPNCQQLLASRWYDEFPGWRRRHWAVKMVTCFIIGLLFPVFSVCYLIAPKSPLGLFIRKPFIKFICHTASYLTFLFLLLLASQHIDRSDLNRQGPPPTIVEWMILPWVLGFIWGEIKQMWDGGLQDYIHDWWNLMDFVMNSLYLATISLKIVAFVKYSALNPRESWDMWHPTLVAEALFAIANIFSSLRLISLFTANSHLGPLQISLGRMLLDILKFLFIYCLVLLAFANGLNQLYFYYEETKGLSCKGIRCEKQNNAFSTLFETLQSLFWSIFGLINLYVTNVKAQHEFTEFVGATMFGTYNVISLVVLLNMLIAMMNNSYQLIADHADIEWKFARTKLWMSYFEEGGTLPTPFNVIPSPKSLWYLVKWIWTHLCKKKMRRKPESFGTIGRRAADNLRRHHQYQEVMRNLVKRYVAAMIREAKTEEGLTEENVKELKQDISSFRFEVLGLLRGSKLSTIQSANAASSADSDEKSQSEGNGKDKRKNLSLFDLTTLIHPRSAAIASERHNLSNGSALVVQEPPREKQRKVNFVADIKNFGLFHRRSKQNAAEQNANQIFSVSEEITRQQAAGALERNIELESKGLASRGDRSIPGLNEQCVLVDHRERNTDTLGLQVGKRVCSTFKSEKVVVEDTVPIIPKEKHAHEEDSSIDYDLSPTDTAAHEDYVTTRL

Cc1ccccc1-n1c(=O)c2c(n3cnnc13)-c1ccccc1CC21CCCCC1
inactive: outcome [1] | outcome [2] | outcome [3] | outcome [4] | outcome [5] | outcome [6] | outcome [7] | outcome [8] | outcome [9] | outcome [10] | outcome [11] | outcome [12] | outcome [13] | outcome [14] | outcome [16] | outcome [17]
active: potentiation [15] 10.5%

CSc1ccc(CN(C)C(C)C(=O)NCc2ccccc2)cc1 (stereo not given)
inactive: outcome [1] | outcome [2] | outcome [3] | outcome [4] | outcome [5] | outcome [6] | outcome [7] | outcome [8] | outcome [9] | outcome [10] | outcome [11] | outcome [12] | outcome [13] | outcome [14] | outcome [15] | outcome [16] | outcome [17]

COc1ccccc1N1CCN(c2ncc(C(=O)N3CCN(c4cccc(Cl)c4)CC3)c3ccccc23)CC1
active: potentiation [15] 13.4%
inactive: outcome [1] | outcome [2] | outcome [3] | outcome [4] | outcome [5] | outcome [6] | outcome [7] | outcome [8] | outcome [9] | outcome [10] | outcome [11] | outcome [12] | outcome [13] | outcome [14] | outcome [16] | outcome [17]

Cn1c(=O)c2c(nc(CN3CCc4ccccc4C3)n2Cc2ccc(F)cc2)n(C)c1=O
active: potentiation [15] 59.5%
inactive: outcome [1] | outcome [2] | outcome [3] | outcome [4] | outcome [5] | outcome [6] | outcome [7] | outcome [8] | outcome [9] | outcome [10] | outcome [11] | outcome [12] | outcome [13] | outcome [14] | outcome [16] | outcome [17]

Cc1cccn2c(=O)c3cc(C(=O)N(C)C)n(C)c3nc12
active: potentiation [4] 29% | potentiation [15] 37.3%
inactive: outcome [1] | outcome [2] | outcome [3] | outcome [5] | outcome [6] | outcome [7] | outcome [8] | outcome [9] | outcome [10] | outcome [11] | outcome [12] | outcome [13] | outcome [14] | outcome [16] | outcome [17]

CC1CCN(CCc2nc3cc(NS(=O)(=O)c4ccc(F)cc4)ccc3n2C)CC1
inactive: outcome [1] | outcome [2] | outcome [3] | outcome [4] | outcome [5] | outcome [6] | outcome [7] | outcome [8] | outcome [9] | outcome [10] | outcome [11] | outcome [12] | outcome [13] | outcome [14] | outcome [16] | outcome [17]
active: potentiation [15] 7.72%

CCN(CCCNC(=O)CCCOc1cc(=O)n(C)c2ccccc12)Cc1ccccc1
active: potentiation [15] 16.1%
inactive: outcome [1] | outcome [2] | outcome [3] | outcome [4] | outcome [5] | outcome [6] | outcome [7] | outcome [8] | outcome [9] | outcome [10] | outcome [11] | outcome [12] | outcome [13] | outcome [14] | outcome [16] | outcome [17]

C=CCOc1ccc(CN(C)Cc2nc3cc(C(F)(F)F)ccc3c(=O)[nH]2)cc1
active: potentiation [15] 10.9%
inactive: outcome [1] | outcome [2] | outcome [3] | outcome [4] | outcome [5] | outcome [6] | outcome [7] | outcome [8] | outcome [9] | outcome [10] | outcome [11] | outcome [12] | outcome [13] | outcome [14] | outcome [16] | outcome [17]

CCN1CCN(Cc2nc3c(c(=O)[nH]c(=O)n3C)n2Cc2ccccc2Cl)CC1
inactive: outcome [1] | outcome [2] | outcome [3] | outcome [5] | outcome [6] | outcome [7] | outcome [8] | outcome [9] | outcome [10] | outcome [11] | outcome [12] | outcome [13] | outcome [14] | outcome [16] | outcome [17]
active: potentiation [4] 12% | potentiation [15] 19%

CCCCN1CCc2c1nc1ccc(Br)cc1c2N
inactive: outcome [1] | outcome [2] | outcome [3] | outcome [4] | outcome [5] | outcome [6] | outcome [7] | outcome [8] | outcome [9] | outcome [10] | outcome [11] | outcome [12] | outcome [13] | outcome [14] | outcome [15] | outcome [16] | outcome [17]

C=CCOc1ccc(Br)cc1/C=N/O
inactive: outcome [1] | outcome [2] | outcome [3] | outcome [4] | outcome [5] | outcome [6] | outcome [7] | outcome [8] | outcome [9] | outcome [10] | outcome [11] | outcome [12] | outcome [13] | outcome [14] | outcome [15] | outcome [16] | outcome [17]

OC(c1ccccc1)(c1ccccc1)C1CCN(C(=S)NC2CCCC2)CC1
inactive: outcome [1] | outcome [2] | outcome [3] | outcome [4] | outcome [5] | outcome [6] | outcome [7] | outcome [8] | outcome [9] | outcome [10] | outcome [11] | outcome [12] | outcome [13] | outcome [14] | outcome [15] | outcome [16] | outcome [17]

COc1ccc(-n2cc(CNCc3cnc4ccccn34)c(-c3cccc(F)c3)n2)cc1
inactive: outcome [1] | outcome [2] | outcome [3] | outcome [4] | outcome [5] | outcome [6] | outcome [7] | outcome [8] | outcome [9] | outcome [10] | outcome [11] | outcome [12] | outcome [13] | outcome [14] | outcome [15] | outcome [16] | outcome [17]

COc1ccccc1C1/C(=C(\O)c2ccc3c(c2)OCCO3)C(=O)C(=O)N1Cc1cccnc1 (stereo not given)
inactive: outcome [1] | outcome [2] | outcome [3] | outcome [4] | outcome [7] | outcome [8] | outcome [9] | outcome [10] | outcome [11] | outcome [12] | outcome [13] | outcome [15] | outcome [16] | outcome [17]
active: inhibition [5] 82% | inhibition [6] 63% | inhibition [14] 41.7%

O=C(Nc1ccc(F)cc1)Nc1cc(S(=O)(=O)N2CCOCC2)ccc1N1CCCC1
active: potentiation [4] 53% | potentiation [15] 33%
inactive: outcome [1] | outcome [2] | outcome [3] | outcome [5] | outcome [6] | outcome [7] | outcome [8] | outcome [9] | outcome [10] | outcome [11] | outcome [12] | outcome [13] | outcome [14] | outcome [16] | outcome [17]
